In all, about 39,000 sequences were measured (“fluorescence intensity (a.u.)”: median about 4,300, highest 2% from about 39,000 on). The sample holds the highest values, similar sequences and a random draw of the others, so the mix is not that of the screen.
Each sequence was assayed against T1, OsSMF1 (Oryza sativa, UniProt Q6ZLB0 1-436) (assay: protein-binding microarray (RPBM); PBS, 2% BSA, 51.3 ng/ul salmon testes DNA, 50 uM zinc acetate, 200 nM TF, 25 C, 1 h; high values mean tight binding). Conditions: protein: recombinant; tags: N-terminal polyhistidine and DsRed monomer fusion (pET32a); chain copies: 2; label: CyDye5-dUTP incorporated in the synthesized complementary strand; 3' TTTTT single-stranded linker to array surface; dsDNA, one strand shown.
T1 sequence: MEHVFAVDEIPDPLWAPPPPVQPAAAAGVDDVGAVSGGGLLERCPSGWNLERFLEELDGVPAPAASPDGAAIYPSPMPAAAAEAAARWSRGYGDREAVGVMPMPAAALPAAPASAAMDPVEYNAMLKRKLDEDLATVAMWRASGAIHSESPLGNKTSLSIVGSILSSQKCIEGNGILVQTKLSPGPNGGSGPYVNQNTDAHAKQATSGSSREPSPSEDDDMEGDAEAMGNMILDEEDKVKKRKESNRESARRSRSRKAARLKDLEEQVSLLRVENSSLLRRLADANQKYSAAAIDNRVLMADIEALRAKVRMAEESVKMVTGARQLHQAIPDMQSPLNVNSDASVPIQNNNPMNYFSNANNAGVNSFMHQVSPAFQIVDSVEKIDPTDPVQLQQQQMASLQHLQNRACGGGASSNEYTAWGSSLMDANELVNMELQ
Method in brief: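 Polyhistidine-tagged DsRed fusions of transcription factors, joined at the N-terminus, were expressed in E. coli BL21-CodonPlus and isolated on Ni–NTA. They were incubated at 200 nM for 1 h at 25 °C on a custom Agilent array, double-stranded and BSA-blocked, in PBS with 2% BSA, salmon testes DNA and 50 µM zinc acetate. The binding signal is per-feature fluorescence intensity (arbitrary units) read on an Axon 4000B scanner after washing.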

Row | Sequence | binding signal
1 | AACTTTGTTGTTGATGACGTTTTCAGTTGAAGTCGTTCACCGGAGTCACCTAGTGCAG | 7120 fluorescence intensity (a.u.)
2 | GCTTGCGCCAAAACCAAACATAGAGCAGCAATAGAGAGGACGGAGTCACCTAGTGCAG | 3610 fluorescence intensity (a.u.)
3 | GTGTGGGGCCACGTCACAGTGGGCCCCATATGTCGGTGGGCGGAGTCACCTAGTGCAG | 12700 fluorescence intensity (a.u.)
4 | GAGTTGTGACTGTGAGGCACACCAATGGCGGCCCATGGATCGGAGTCACCTAGTGCAG | 3740 fluorescence intensity (a.u.)
5 | TGCTGCCTTTATCATCACCAAGAGCCACTACCTTGCCTTACGGAGTCACCTAGTGCAG | 4370 fluorescence intensity (a.u.)
6 | GGAAAGTGGACAATTAAATCAAGCGATGATGTGGATGTGGCGGAGTCACCTAGTGCAG | 5830 fluorescence intensity (a.u.)
7 | TCCCGTCTCGTCCGTCGTCTCCTCCGCTCCTTGCGCCAAGCGGAGTCACCTAGTGCAG | 3200 fluorescence intensity (a.u.)
8 | CTTCAGTCCCGGTTGGTAAGGCTCAGCCGGCCACGTGGCTCGGAGTCACCTAGTGCAG | 17200 fluorescence intensity (a.u.)
9 | TTAATTGAAATGCCACCTAAGCACCACGTCAGCACACAGACGGAGTCACCTAGTGCAG | 18700 fluorescence intensity (a.u.)
10 | TCCCAAACCCCGCGCCGCCTCTTACCGCTTCGCGTCAGCTCGGAGTCACCTAGTGCAG | 63900 fluorescence intensity (a.u.)
11 | GAGACCGTTCTGAATTTCTGAGACTGATACATATTTGATGCGGAGTCACCTAGTGCAG | 40300 fluorescence intensity (a.u.)
12 | ACGACATGCGTGCAAATGCATTGTAAATTTGTAATACGGCCGGAGTCACCTAGTGCAG | 22300 fluorescence intensity (a.u.)
13 | TTGCTGCAGTTCTCGTATGCTTCCTAGTACTATCTGCGTTCGGAGTCACCTAGTGCAG | 3230 fluorescence intensity (a.u.)
14 | AAATAAATAGGGAATTTAACCTTGCCACGTCACCGATCCGCGGAGTCACCTAGTGCAG | 48100 fluorescence intensity (a.u.)
15 | GGAGGGTGGGGTAGGAGAGGATGCGGCGGGCGCCATGGCTCGGAGTCACCTAGTGCAG | 3450 fluorescence intensity (a.u.)
16 | TGCATAAGTGTCCGTACCAGTACGGTCAGAGTGACATATGCGGAGTCACCTAGTGCAG | 3770 fluorescence intensity (a.u.)
17 | TTGGTAGGTTCGACCTACTAGATTGTTGTTGATAATATAACGGAGTCACCTAGTGCAG | 51700 fluorescence intensity (a.u.)
18 | CTAGTTTACATCTGCAATGTCATGATTTATTTATGGAATACGGAGTCACCTAGTGCAG | 19500 fluorescence intensity (a.u.)
19 | ACATTCTAGCCATTCATTCTTCACACCTCATTTAATCCTACGGAGTCACCTAGTGCAG | 3280 fluorescence intensity (a.u.)
20 | ATGAACTCATGCAACATTACTGGCTGATGCATCAACTTTACGGAGTCACCTAGTGCAG | 3270 fluorescence intensity (a.u.)
21 | TGTTTAATAATAAATTTAGTAACATCAATTTTACATGATTCGGAGTCACCTAGTGCAG | 46100 fluorescence intensity (a.u.)

Row | Sequence | binding signal
22 | GTACTCCGTACTAGTAGTGGCACTCAATGTTCGGTATCTGCGGAGTCACCTAGTGCAG | 50200 fluorescence intensity (a.u.)
23 | ACAGGTGCACGCACACGTGCCGCATCAACCAGACAGCCACCGGAGTCACCTAGTGCAG | 3360 fluorescence intensity (a.u.)
24 | AGGCTCCCCTGAGTCGTGACGTGCACTCGAAAGTCGAAAGCGGAGTCACCTAGTGCAG | 41100 fluorescence intensity (a.u.)
25 | CACAAATGAAGAAACAAGGTGTTGCATCACCAGTCATGGGCGGAGTCACCTAGTGCAG | 6740 fluorescence intensity (a.u.)
26 | CCAACGTCGTACATCCCTCCACGTCATCGATCCGCGCCGCCGGAGTCACCTAGTGCAG | 35200 fluorescence intensity (a.u.)
27 | CAATCCGTTGATCGGGGTCGTAGTCCATCGACAGAAATTACGGAGTCACCTAGTGCAG | 41800 fluorescence intensity (a.u.)
28 | GTTATCGTCATTACGTCAATACGTGTTTTCGAAAATAATTCGGAGTCACCTAGTGCAG | 4860 fluorescence intensity (a.u.)
29 | GAAGATAGTACTAACTATATTTTGTAACGGAGAGATTGTTCGGAGTCACCTAGTGCAG | 4130 fluorescence intensity (a.u.)
30 | CCTCTCGTGGCATCGCATCGCATCGTGTCCTCTGCGACTGCGGAGTCACCTAGTGCAG | 3630 fluorescence intensity (a.u.)
31 | TGATAATAATTATTTCTTGGTCTTTAAATTAAGGGTGATTCGGAGTCACCTAGTGCAG | 14800 fluorescence intensity (a.u.)
32 | CGTCCGCAGCACGCCACGGTAGCGCGACACCCGGCCTTCCCGGAGTCACCTAGTGCAG | 4600 fluorescence intensity (a.u.)
33 | GACATGAATTTTCCATCATATATTCATGCGGTTCATTATGCGGAGTCACCTAGTGCAG | 4430 fluorescence intensity (a.u.)
34 | GCATATGGGGCATATATACGTACATGACTGAATCATCGTTCGGAGTCACCTAGTGCAG | 3250 fluorescence intensity (a.u.)
35 | CCCGAAGCGGATTCGCGCACGGAAACCCACAGTCGATTCTCGGAGTCACCTAGTGCAG | 3590 fluorescence intensity (a.u.)
36 | GCACCAGCGGTCCTCAAACTTGTAAGGGTGTGTCATCTAGCGGAGTCACCTAGTGCAG | 3660 fluorescence intensity (a.u.)
37 | TTAGGCCAAGTATGGGGTTGGGGCTATGGAGGAGAAGGGCCGGAGTCACCTAGTGCAG | 3320 fluorescence intensity (a.u.)
38 | AGCGTCGCGCCGCGCCACGCCACGCCACGCCACCCCACCACGGAGTCACCTAGTGCAG | 5830 fluorescence intensity (a.u.)
39 | GATGTCTTTAAAGAGGATTATATGAAATTTGAGATGAAATCGGAGTCACCTAGTGCAG | 3610 fluorescence intensity (a.u.)
40 | AGTTGTGATGTCGCCACGTTGGCGGCCGGCGACTGCGCCACGGAGTCACCTAGTGCAG | 12000 fluorescence intensity (a.u.)
41 | AACCAACGGTCGCTGTTACGCCACGTCACCTCACCGACGCCGGAGTCACCTAGTGCAG | 39200 fluorescence intensity (a.u.)
42 | AGATCTGCACAACCATAACGGCTAAAGAGGAGATACCAAACGGAGTCACCTAGTGCAG | 65500 fluorescence intensity (a.u.)

From publication PMC7819943, “Rice protein-binding microarrays: a tool to detect cis-acting elements near promoter regions in rice”
